Data on 10 compounds can be found in PubChem BioAssay AID720560 (Broad Institute, 2013).

Potency and affinity values are given separately. Records with an inconclusive call do not appear. Values without a mark were called inactive.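 How the source made its calls: active means signal drop whose fitted half-maximal concentration is at most twice the top valid dose; inconclusive means flat moderate drop between 30 and 70 percent, or an unreliable fit; inactive means the rest.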

This experiment can be described thus: hypoxia HIF reporter signal reduction – HeLa cells, luminescence, dry powder samples, 2158-08, ARNT-TACC3 inhibitor project, dose response (AID 720560). Conditions: HeLa 3xHRE-luciferase reporter; series mostly up to 60 µM; activity change, negative = inhibition: at the top concentration.
As to `Cc1nnc(NC(=O)c2ccc(S(=O)(=O)N3CCCCC3)cc2)o1`, the “activity change, negative = inhibition” value is -28.6%.
The value for `Cc1c(C(=O)N(C)C)sc2nc(-c3ccccn3)[nH]c(=O)c12` was 38.4%; that for `CC1CCN(S(=O)(=O)c2ccc(C(=O)Nc3nnc(-c4ccno4)o3)cc2)CC1` was 17.4%.
Take `O=C(CSc1ccc(-c2ccccn2)nn1)Nc1ccccc1`: the “activity change, negative = inhibition” value is 25.6% [at 30 µM].
The value for `O=C(CSc1ccc(-c2ccccn2)nn1)NC1CCCCC1` was 49.1%; that for `O=C(Nc1nnc(C2=COCCO2)o1)c1ccc(S(=O)(=O)N2CCCCC2)cc1` was 48.6%.
Regarding `C=CC1=C(C(=O)O)N2C(=O)[C@@H](NC(=O)/C(=N\O)c3csc(N)n3)[C@H]2SC1` (stereo in doubt), the “activity change, negative = inhibition” value was -8.92%.
Consider `CC1CCN(S(=O)(=O)c2ccc(C(=O)Nc3nnc(-c4ccccn4)o3)cc2)CC1`, for which the “activity change, negative = inhibition” value is 52.4%.
With `O=C(CSc1ccc(-c2ccccn2)nn1)N1CCCC1`, the “activity change, negative = inhibition” value was 101%.
Turning to `Cc1ccc(C(=O)Nc2nc(-c3ccccn3)cs2)cc1S(=O)(=O)N1CCOCC1`, the “activity change, negative = inhibition” value was 46.9% [at 30 µM].
